Laboratory results published in PubChem BioAssay.
Results filed as inconclusive are left out. The source made the active and inactive calls.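 Rule for the calls, unless noted: active = viability at or under a set limit in both replicates, limit being median viability minus 3 SD (cut at about 48% in these data, passing the limit was not always enough); inconclusive = at or under the limit in just one replicate; inactive = at or above the limit in both replicates.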

Key:
[1] = Her2 expression decrease, cell viability multiplex – SKBR3 breast tumor cells, AlphaScreen, ATP viability, primary screen (AID 461;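 active = Her2 level under about 52% in both replicate screens, with viability over 70% of control, limit read from the data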;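 for Her2 level: lower value means less Her2 protein in the cells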;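 for viability: percent of carrier control wells set as 100% viability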); conditions: SKBR3 Her2 protein level, 18-24 h, measured here: SKBR3 viability, ATP luminescence, at 10 µM
[2] = target: Receptor tyrosine-protein kinase erbB-2 (Homo sapiens) (UniProt P04626); assay: as above; conditions: 18-24 h, at 10 µM, stronger effect = lower value
[3] = reduced viability of SK-BR-3 breast cancer cells – cell-based, 24 h, human, pilot screen (AID 572;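 active = viability at or below 10% of carrier control in both of two separate runs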;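 note: compound exposure lasted between 18 and 24 h rather than exactly 24 h; 100% = carrier-treated control wells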); conditions: SK-BR-3 viability, CellTiter-Glo luminescence, at 10 µM, stronger effect = lower value
[4] = HUVEC growth inhibition – cell-based, human, primary screen (AID 575;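 active = viability at or below 30% in both replicate assays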;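 note: 100% = median of untreated cell wells with 0.1% DMSO on each plate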); conditions: HUVEC proliferation, CellTiter-Glo luminescence, 72 h; at 10 µM; stronger effect = lower value
[5] = H69AR cell proliferation blockers – human, duplicate replicates, primary screen (AID 580); conditions: H69AR lung tumor cells viability, ATP luminescence, 72 h; at 10 µM; stronger effect = lower value;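 note: 100% = mean luminescence of untreated wells and 0% = no signal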
[6] = MRP1 drug-resistance reversers in H69AR cells – cell-based, doxorubicin co-treatment, pilot screen (AID 601;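 active = viability loss from added drug above about 55%, and viability with drug at most 40%, in both replicates, limit read from the data, passing the limit was not always enough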); conditions: CellTiter-Glo, 72 h, at 10 µM; for differential viability (reversal): stronger effect = higher value
[7] = yeast transport mutant growth inhibition pilot in 384-well plates, post-Golgi transport modulator project (AID 636; in the data active = inhibition above about 31%); conditions: absorbance 615 nm, about 18 h, stronger effect = higher value
[8] = growth suppression of yeast trafficking mutant, preliminary HTS, modulators of trafficking downstream of Golgi apparatus project, 1536-format plate, OD 615 nm (AID 637; in the data active = inhibition above about 30%); conditions: yeast transport mutant growth, absorbance 615 nm, 18 h; stronger effect = higher value
[9] = S. cerevisiae growth inhibition in permissive medium (OD615), pilot counter-assay for S. cerevisiae lifespan shortening project, permissive growth control (AID 705;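 active = growth inhibition above 25% in both replicates, a cutoff set 3 SD above the mean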); conditions: OD615, 24 h, at 10 µM, stronger effect = higher value
[10] = S. cerevisiae growth inhibition in restrictive medium, OD615, pilot screen, restrictive growth control, yeast lifespan reduction project (AID 706;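 active = growth inhibition above a set limit, 3 SD over mean compound inhibition, in both replicates, cut at about 43% in these data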;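 note: modified DeaD lifespan yeast strain shifted to restrictive glucose medium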); conditions: OD615, 48 h, at 10 µM, stronger effect = higher value
[11] = doxorubicin toxicity protection in MRP-1 cells – H69AR cells, CellTiter-Glo, duplicate, MRP-1 activator project, pilot screen (AID 807;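 active = viability increase at or above a cutoff of the median across tested compounds plus 3 SD, cut at about 8.5% in these data, passing the limit was not always enough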;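 note: compound pretreatment 18-22 h then 72 h combined with doxorubicin; 0% = doxorubicin alone and 100% = vehicle without doxorubicin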); conditions: H69AR viability with doxorubicin, CellTiter-Glo luminescence; at 10 µM; stronger effect = higher value
[12] = viability of HCT116 without oncogenic beta-catenin – human colon tumor cells, pilot screen (AID 823;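 active = cell viability at or below a set limit in both duplicate runs, the limit being the all-compound median minus 4 SD, cut at about 23% in these data, passing the limit was not always enough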;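 note: 0% = wells killed by 20 µM Hyamine and 100% = untreated DMSO cell wells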); conditions: HCT116 beta-catenin knockout viability, CellTiter-Glo, 60 h; at 10 µM; stronger effect = lower value
[13] = viability of PTEN-null HCT116 cells – cell-based, HCT116 clonal line, CellTiter-Glo, pilot screen (AID 824;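 active = viability at or below 27.92% in each of two runs, the all-compound median minus 4 SD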;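 note: 0% = 20 µM Hyamine control and 100% = vehicle cell control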); conditions: HCT116 PTEN-deleted viability, 60 h, at 10 µM, stronger effect = lower value
[14] = RAM pathway blockade in budding yeast – dse1pr::URA3 reporter, 5-FOA selection, pilot screen (AID 869;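 active = inhibition over a set limit, the all-compound mean plus 3 SD, in both replicate runs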;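 note: 0% = DMSO wells with no growth and 100% = 10 µM 1-NA-PP1 with full growth; RAM network block rescues cells from 5-FOA so hits raise OD615 growth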); conditions: S. cerevisiae dse1pr::URA3 5-FOA growth, OD615, 2 d; at 10 µM; stronger effect = higher value; strain carries analog-sensitive mutant Cbk1 kinase
[15] = RAM signaling pathway blockade in yeast – S. cerevisiae, Pdr1DBD-CYC8 efflux-inhibited sensitized strain, primary screen (AID 1298;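 active = RAM network inhibition above 8.4% in each of two replicates, 3 SD over the compound average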;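 note: 0% = DMSO untreated cells without growth and 100% = 10 µM 1-NA-PP1 full growth; higher means more yeast growth rescued from 5-FOA killing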); conditions: S. cerevisiae cbk1-as DSE1-URA3 strain, 5-FOA growth OD615, 2 d; at 50 µM; stronger effect = higher value
[16] = H69AR cells + 2 uM doxorubicin, measured here: viability with 2 uM doxorubicin, stronger effect = lower value
[17] = H69AR cells, compound alone cytotoxicity

Chain of Receptor tyrosine-protein kinase erbB-2 (Homo sapiens) (P04626 whole entry, looked up): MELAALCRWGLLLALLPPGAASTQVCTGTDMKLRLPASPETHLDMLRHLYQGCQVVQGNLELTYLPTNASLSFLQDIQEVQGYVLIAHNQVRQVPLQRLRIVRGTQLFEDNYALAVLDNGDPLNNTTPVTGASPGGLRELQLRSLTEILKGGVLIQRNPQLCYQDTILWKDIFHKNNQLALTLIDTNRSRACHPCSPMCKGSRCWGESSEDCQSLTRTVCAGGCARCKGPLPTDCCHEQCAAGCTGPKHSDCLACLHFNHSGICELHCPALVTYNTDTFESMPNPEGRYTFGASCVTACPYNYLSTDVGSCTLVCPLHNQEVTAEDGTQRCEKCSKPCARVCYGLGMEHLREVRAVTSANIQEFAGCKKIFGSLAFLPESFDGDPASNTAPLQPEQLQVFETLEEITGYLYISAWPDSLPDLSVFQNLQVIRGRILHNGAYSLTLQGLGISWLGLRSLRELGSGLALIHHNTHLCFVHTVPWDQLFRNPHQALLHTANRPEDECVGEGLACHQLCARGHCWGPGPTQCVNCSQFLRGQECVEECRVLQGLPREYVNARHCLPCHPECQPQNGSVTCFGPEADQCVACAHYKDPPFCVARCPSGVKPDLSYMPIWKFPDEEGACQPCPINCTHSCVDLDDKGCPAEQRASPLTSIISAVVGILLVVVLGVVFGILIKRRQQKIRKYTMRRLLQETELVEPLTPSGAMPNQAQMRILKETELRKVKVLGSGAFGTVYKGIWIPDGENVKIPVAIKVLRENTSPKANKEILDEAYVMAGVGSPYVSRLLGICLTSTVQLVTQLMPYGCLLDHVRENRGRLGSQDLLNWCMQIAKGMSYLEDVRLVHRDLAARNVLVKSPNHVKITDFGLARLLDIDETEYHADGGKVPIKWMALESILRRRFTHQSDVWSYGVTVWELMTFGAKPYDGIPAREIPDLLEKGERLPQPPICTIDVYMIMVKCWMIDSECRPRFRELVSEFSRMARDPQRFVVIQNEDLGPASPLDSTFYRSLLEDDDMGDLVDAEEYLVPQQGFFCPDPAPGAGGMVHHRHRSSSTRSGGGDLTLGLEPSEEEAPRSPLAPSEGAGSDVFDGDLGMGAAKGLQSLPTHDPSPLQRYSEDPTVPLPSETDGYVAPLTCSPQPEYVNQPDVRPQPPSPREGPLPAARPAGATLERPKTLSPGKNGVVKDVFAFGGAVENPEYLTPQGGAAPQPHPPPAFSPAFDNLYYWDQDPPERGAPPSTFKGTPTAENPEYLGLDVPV

COc1cccc(C2C(C(N)=O)=C(C)Nc3nc(CCCO)nn32)c1OC (stereo unspecified)
96.4%: viability [6, 17]
97.5%: viability [6, 16]
inactive: Her2 level [2] 103% | viability [3] 102% | viability [4] 93.8% | viability [5] 96.4% | differential viability (reversal) ([6]; H69AR cells + 2 uM doxorubicin) -1.08% | inhibition [7] 0.93% | inhibition [8] -3.67% | growth inhibition [9] -8.7% | growth inhibition [10] 14.1% | viability increase [11] -0.88% | viability [12] 105% | viability [13] 104% | inhibition [14] 0.085% | RAM network inhibition [15] 0.27%
102%: viability [1]

CC1CCc2nn(CC(=O)NCc3ccc4c(c3)OCO4)cc2C1 (stereo unspecified)
inactive: Her2 level [2] 88% | viability [3] 86.5% | viability [4] 90.7% | viability [5] 100% | differential viability (reversal) ([6]; H69AR cells + 2 uM doxorubicin) 9.8% | inhibition [7] -2.93% | inhibition [8] 2.79% | growth inhibition [9] -0.315% | growth inhibition [10] -4.54% | viability increase [11] -0.84% | viability [12] 108% | viability [13] 94.5% | inhibition [14] -0.525% | RAM network inhibition [15] 1.68%
90.6%: viability [6, 16]
100%: viability [6, 17]
86.5%: viability [1]

C=CCSc1nnc(Cc2c(C)[nH]c3ccccc23)o1
inactive: Her2 level [2] 96% | viability [3] 90.5% | viability [4] 84.7% | viability [5] 92.2% | differential viability (reversal) ([6]; H69AR cells + 2 uM doxorubicin) 6.96% | inhibition [7] -3.87% | inhibition [8] -2.5% | growth inhibition [9] 1.6% | growth inhibition [10] 3.4% | viability increase [11] -0.66% | viability [12] 99.7% | viability [13] 99.5% | inhibition [14] -0.545% | RAM network inhibition [15] 1.36%
85.3%: viability [6, 16]
92.2%: viability [6, 17]
90.5%: viability [1]
